Compound activity from PubChem BioAssay.
A selection: hits, their analogues and other compounds. The true share with any hit is near 4.5%.
hcDAF-12 act = activators of H. contortus DAF-12 nuclear receptor. activation, % at 6.8 µM. HEK293 hcDAF-12 lit1-tk-luc reporter, luminescence; 0% DMSO, 100% Δ7-dafachronic acid. AID 652067. hit rate 1.4% among 370,000;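 active means activation above the mean of all tested compounds plus 3 SD, cut at about 5.5% in these data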;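 further: 100% = response to 3 µM Δ7-dafachronic acid high control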
GAA850 FXN act = increases GAA850 frataxin promoter reporter activity | hit rate 0.56% among 360,000 | activation, % at 6 µM | AID 540364 | HEK293 lucGAA850 FXN promoter luciferase reporter, 24 h; percent of 10 µM SAHA response;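 active means activation above the average of all compounds screened plus 3 SD, cutoff fixed separately per campaign, cut at about 7.5% in these data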;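 further: 0% = DMSO wells and 100% = 10 µM SAHA wells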
DAX1 inh-1 = inhibitors of human orphan nuclear receptor DAX1 (NR0B1) | P51843 | AID 504766 | hit rate 0.99% among 340,000 | HEK293 Gal4-DAX1 luciferase reporter, luminescence | inhibition, % at 6.75 µM;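 active means inhibition above the mean over all tested compounds plus 3 SD, cut at about 4.2% in these data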;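 further: 0% = DAX1-transfected cells with DMSO and 100% = empty-vector control cells with DMSO; inhibition shows as a rise in luminescence from relieved DAX1 repression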
Target sequence (P51843 207-470 limits assumed): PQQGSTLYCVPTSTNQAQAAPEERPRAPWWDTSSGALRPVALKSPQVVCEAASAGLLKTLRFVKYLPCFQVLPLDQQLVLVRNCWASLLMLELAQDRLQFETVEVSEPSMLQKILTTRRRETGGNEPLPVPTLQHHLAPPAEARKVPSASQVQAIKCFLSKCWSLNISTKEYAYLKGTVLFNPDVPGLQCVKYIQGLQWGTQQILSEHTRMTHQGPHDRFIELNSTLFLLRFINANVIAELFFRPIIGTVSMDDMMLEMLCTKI
ssDAF-12 act = S. stercoralis DAF-12 activation, primary screen. HEK293 ssDAF-12/GRIP1 lit1-tk-luc reporter, luminescence; % of 3 µM dafachronic acid response. activation, % at 6.8 µM. hit rate 1% among 370,000. AID 652126;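 active means activation above the mean over all tested compounds plus 3 SD, cut at about 0.9% in these data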;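 further: 0% = DMSO-only wells and 100% = 3 µM delta7-dafachronic acid wells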
hgDAF-12 ag = hgDAF-12 agonism, primary luciferase screen; hit rate 1.8% among 370,000; AID 687014; activation, % at 6.8 µM; HEK293 GAL4-hgDAF12 UAS-luciferase reporter, agonist luminescence; normalized to butyrate control;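 active means activation above a cutoff set at the mean of all screened compounds plus 3 SD, cut at about 10% in these data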;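 further: 0% = DMSO wells and 100% = sodium butyrate wells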
DAX1 inh-2 = inhibitors of DAX1 repression of SF-1 activated StAR promoter; HEK293T StAR-luciferase reporter, SF-1/DAX-1 repression relief; inhibition, % at 6.8 µM; hit rate 1.1% among 370,000; AID 652010;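 active means inhibition above the mean over all tested compounds plus 3 SD, cut at about 3.6% in these data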;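 further: 0% = DAX-1 cells with DMSO and 100% = cells lacking DAX-1 with DMSO; higher inhibition means more luminescence from relief of DAX-1 repression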
* hit, by the source's call; · = no result given.

SMILES | hcDAF-12 act | GAA850 FXN act | DAX1 inh-1 | ssDAF-12 act | hgDAF-12 ag | DAX1 inh-2
COc1ccc(-c2ccc(SCC(=O)NC3CCCC3)nn2)cc1 | 1 | -1 | 4.4* | -1 | 2 | 0
O=C(O)c1ccc(-n2ncc3c2/C(=C\c2cccc([N+](=O)[O-])c2)CC3)cc1 | 1 | 1 | 2 | -1 | 3 | 0
CCCCCCCCN1C(=O)[C@@H](CC(=O)N2CCN(C(=O)OCC)CC2)C[C@@]2(C(=O)OC)C1=C[C@H](COCc1ccccc1)O[C@@H]2C | 1 | · | · | -1 | 1 | 0
COc1cccc(/C=C2\CC3(OC(=O)c4ccc(F)cc4)CCCN2C3)c1 (stereo not drawn) | 1 | · | · | -1 | -1 | 1
CC(=O)Oc1oc(-c2ccccc2)nc1C=Nc1ccc(N(C)C)cc1 | 5 | 0 | 0 | -1 | 0 | 0
CN(C)N1C(N)=C(C#N)C(c2ccccc2)C2=C1CC(C)(C)CC2=O (stereo not drawn) | 1 | -2 | 1 | -1 | 0 | 0
Cc1ccccc1-c1nnc(SCC(=O)Nc2cccnc2Cl)o1 | 5 | -1 | -2 | 0 | 7 | 8.3*
O=[N+]([O-])c1ccc(C=NNc2ccccc2)cc1 | 0 | 3 | 0 | -1 | -1 | 0
CC(C)(C)c1ccc(-c2cn(C[C@H](Cc3ccccc3)n3c(=O)c4ccccc4n3Cc3ccno3)nn2)cc1 | -2 | · | · | -2 | 1 | -2
CN(CC(=O)NCc1ccccc1Cl)S(=O)(=O)c1ccc2c(c1)n(C)c(=O)c(=O)n2C | 5.6* | 0 | 0 | -1 | 1 | 0
O=[N+]([O-])c1ccc(N/N=C/c2ccccc2)c(F)c1 | 1 | 4 | 1 | -1 | 12* | 0
Nc1nc2c(ccc3ccccc32)s1 | 3 | 2 | 4.9* | 0 | 1 | 0
O=C(O)Cc1sc(Nc2cccc3ccccc23)nc1-c1ccccc1 | 1 | 1 | 0 | 0 | -2 | 4.3*
CCCCc1c(-c2ccccc2OC)ncn1Cc1ccc(OC)cc1 | -1 | · | · | -1 | -3 | 0
O=C(CCN1C(=O)/C(=C/c2ccccc2Cl)SC1=S)NN1CCOCC1 | -1 | 0 | 0 | -1 | 2 | 2
OC1CCN(Cc2cccc3ccccc23)CC1 | -1 | 3 | 5.0* | -1 | 2 | 0
CCOC(=O)C(NC(=O)c1ccccc1)(OCc1ccc(F)cc1)C(F)(F)F (stereo not drawn) | 2 | -1 | 1 | 0 | 12* | 0
O=C(Nc1cccc(Cl)c1)OC1CCCCc2cccnc21 (stereo not drawn) | -1 | 0 | -1 | -1 | 0 | 0
Cc1cccc(CC(=O)Nc2ccc(C(=O)N3CCCCC3)cc2)c1 | -1 | 1 | 0 | -1 | 3 | 2
O=C(N=C1c2ccccc2CN1c1ccc(F)c(F)c1)c1cccnc1 | 0 | 0 | 1 | 0 | -2 | 0
COC(=O)[C@]12C[C@H](CC(=O)NCc3ccccc3)C(=O)N(Cc3cccc4ccccc34)C1=C[C@H](C(C)(C)C)O[C@@H]2C | -2 | · | · | -1 | 0 | -1
CCCCc1nnc(NC(=O)Cn2cnc3ccccc3c2=O)s1 | 0 | 0 | 0 | -2 | -3 | -1
COc1ccccc1NS(=O)(=O)c1cc(NC(=O)c2[nH]c(C)c(C(C)=O)c2C)ccc1N1CCOCC1 | 4 | -5 | 1 | -1 | -9 | 4.0*
Cc1nn(-c2ccccc2)c2sc(C(=O)NNC(=O)COc3ccccc3)cc12 | 2 | -3 | 1 | 1.6* | 1 | 1
CN(C)Cc1nnnn1-c1ccccc1 | 0 | 1 | 4.9* | -1 | -2 | 0
SMILES | hcDAF-12 act | GAA850 FXN act | DAX1 inh-1 | ssDAF-12 act | hgDAF-12 ag | DAX1 inh-2
Cc1ccc(SCC(=O)Nc2ccc(N3CCN(c4ccccc4)CC3)c(F)c2)cc1 | 0 | -1 | 0 | -1 | 1 | 0
COc1ccc(-c2nc3nc(C)cc(C)n3n2)cc1 | 5.7* | 2 | 1 | 0 | 3 | 1
Clc1ccc(-n2c(Cc3cccs3)nnc2SC/C=C/c2ccccc2)cc1 | 1 | · | · | -1 | -1 | 0
Cc1cccc([C@@H]2[C@@H]3C(=O)N(Cc4ccccc4)C(=O)[C@@H]3[C@]3(C)C(=O)N(c4cccc(F)c4)C(=O)N23)c1 | 0 | -1 | 2 | -1 | 0 | 0
Cc1nc(/C=C/c2ccccc2)[nH]c(=O)c1-c1ccccc1 | 5 | -2 | 3 | 0 | 12* | 2
COc1ccc(-c2nc(S(=O)(=O)c3ccccc3)c(NCCCN3CCOCC3)o2)cc1 | 0 | 0 | 0 | -1 | 0 | 0
COc1ccc(CN2CCN(S(=O)(=O)c3ccccc3)CC2)cc1Br | -3 | 4 | 0 | 1.4* | -2 | 0
COc1ccc(N=Nc2ccc(N)nc2N)cc1 | 5 | 7 | 4.6* | 0 | 11* | 3
O=C(N/N=C/c1c[nH]c2ccccc12)c1cccc(Cl)c1 | 5 | 4 | 2 | 1.4* | 6 | 0
O=C(CC1SC(=Nc2ccccc2)N(CCc2ccccn2)C1=O)Nc1ccc(F)cc1 (stereo not drawn) | 6.2* | 0 | -2 | -1 | 2 | -1
Clc1cc2nc(-c3cccnc3Cl)[nH]c2cc1Cl | 6.2* | 6 | 4.3* | 1.1* | 11* | 3.8*
O=C(NCC1COc2ccccc2O1)c1ccc(NC(=O)c2cccc(F)c2F)cc1 (stereo not drawn) | -2 | · | · | -1 | 0 | -2
O=C(CCS(=O)(=O)c1ccccc1)Nc1cc(Cl)ccc1F | -1 | · | · | -1 | -3 | -1
O=c1c2ccccc2n(Cc2ccco2)n1[C@@H](Cc1ccccc1)Cn1cc(-c2ccc(-c3ccccc3)cc2)nn1 | -1 | · | · | -2 | 2 | 2
O=C(Nc1ccc(N2CCCCC2)cc1)c1ccc2ccccc2n1 | 4 | 5 | 5.5* | -1 | 9 | 1
COc1ccc2c(c1)Sc1ccccc1N2 | 0 | 1 | -1 | -2 | 2 | -4
CC(=O)Nc1ccc(NC(=O)Nc2cccc3ccccc23)cc1 | 1 | -2 | 0 | -1 | 0 | 1
O=C(Nc1ccccc1)OC1CCCCc2cccnc21 (stereo not drawn) | -1 | 2 | 0 | 1.7* | -1 | 0
COC(=O)[C@]12C[C@H](CC(=O)NCc3cccc4ccccc34)C(=O)N(Cc3ccco3)C1=C[C@H](C(C)(C)C)O[C@@H]2C | -3 | · | · | -1 | -2 | 1
O=C(COC(=O)CCS(=O)(=O)c1ccc(Cl)cc1)Nc1ncc(Cl)cc1Cl | 0 | 1 | 4.8* | 0 | -1 | 0
Cc1ccc(Sc2ccc(C(=O)N3CCOCC3)cc2[N+](=O)[O-])cc1 | -1 | 0 | -1 | -1 | -3 | -1
COc1ccccc1CCn1cnc(-c2ccccc2F)c1CC(C)C | -4 | · | · | -2 | -5 | -3
NC(=O)c1c(NC(=O)c2ccc([N+](=O)[O-])o2)sc2c1CCCC2 | 4 | 2 | 0 | 2.0* | 1 | 0
O=C1C(Cl)=C(N2CCOCC2)C(=O)N1CCc1ccccc1 | 4 | 3 | 2 | 0 | 11* | 1
CCN(CC)C(=O)c1ccc2nc([C@H]3C[C@H](O)[C@@H](CO)O3)[nH]c2c1 | 1 | 1 | · | -1 | -1 | 1
CCOc1c2ccc(C(=O)NCCc3ccc(C)cc3)cc2nn1CC | 2 | -2 | 0 | -1 | 0 | 0
